Source: PubChem
Compounds with a hit are over-represented: about 28% of the library has one in this group of screens.
CYP2C19 inhib = human CYP2C19 inhibition; CYP2C19 Supersomes, luciferin-H EGE luminescence, 30 min; 21% of 96,000 active; inhibition, % at 5 µM; P33261; AID 778;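 active = CYP2C19 inhibition above a set limit at 5 µM in the primary screen, cut at about 50% in these data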;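 note: plate controls were negative control wells for no effect and 2.5 mM tranylcypromine positive control for full effect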
CD11b adhes enh = increases human CD11b/CD18 adhesion to fibrinogen | P05107+P11215 | K562 CD11b/CD18 adhesion to fibrinogen, ATPlite luminescence | activation, % at 10 µM | 0.07% of 93,000 active;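 active = 10 µM primary screen giving 50% or more activity, confirmed by 40% or more on retest at that dose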
CYP2C19 act = activators of human cytochrome P450 2C19. P33261. recombinant CYP2C19, luciferin-H EGE luminescence; hits give high values; 0 = fully inhibited enzyme, 1 = untreated enzyme. activation factor at 5 µM. 96,000 tested, under 10 active. AID 1025;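 active = activation factor of at least 2 at 5 µM in the primary screen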;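 note: 0 = wells with 2.5 mM tranylcypromine and 1 = vehicle-only wells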
CYP2C9 inh = inhibitors of human CYP2C9; inhibition, % at 5 µM; P11712; CYP2C9 Supersomes, luciferin-H conversion, luminescence; 20% of 96,000 active;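 active = blocking of liver enzyme CYP2C9 beyond about 50% at 5 µM, limit read from the data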
Target sequence (P11712 whole entry, looked up): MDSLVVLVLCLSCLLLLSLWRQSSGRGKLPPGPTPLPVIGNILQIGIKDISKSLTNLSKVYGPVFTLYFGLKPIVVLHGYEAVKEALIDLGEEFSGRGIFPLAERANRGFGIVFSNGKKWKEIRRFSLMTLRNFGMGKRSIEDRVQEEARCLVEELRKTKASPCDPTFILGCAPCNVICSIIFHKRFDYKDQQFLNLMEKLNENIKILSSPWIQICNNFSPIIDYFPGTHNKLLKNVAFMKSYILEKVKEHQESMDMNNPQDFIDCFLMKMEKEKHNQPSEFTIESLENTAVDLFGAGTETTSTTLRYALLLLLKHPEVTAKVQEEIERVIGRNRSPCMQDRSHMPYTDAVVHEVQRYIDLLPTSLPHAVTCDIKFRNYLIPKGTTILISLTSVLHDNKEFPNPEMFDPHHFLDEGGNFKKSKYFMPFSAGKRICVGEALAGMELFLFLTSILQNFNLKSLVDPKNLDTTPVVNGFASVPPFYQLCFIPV
Mac1 fbg inh = inhibitors of human CD11b/CD18 binding to fibrinogen; P05107+P11215; K562 CD11b/CD18 adhesion to fibrinogen, ATPlite luminescence; Mn2+ added to activate the integrin; inhibition, % at 10 µM; 0.54% of 93,000 active; AID 1497;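 active = primary inhibition of 50% or more at 10 µM, then 40% or more on retest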
CYP2C9 activ = activators of human CYP2C9 | P11712 | recombinant CYP2C9, luciferin-H conversion, luminescence; hits give high values; factor 1 = untreated enzyme, 0 = blocked | activation factor at 5 µM | 1.4% of 96,000 active | AID 1024;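 active = activation factor of 2 or more for CYP2C9 at a 5 µM dose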;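 note: 0 = sulfaphenazole-blocked wells and 1 = vehicle-only wells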
* marks the source's active call; other numbers are inactive results; x = no result shown.

SMILES	CYP2C19 inhib	CD11b adhes enh	CYP2C19 act	CYP2C9 inh	Mac1 fbg inh	CYP2C9 activ
CCN1C(=O)C2C(C1=O)N1C(c3ccccc3)C3C(=O)N(CC)C(=O)C3N1C2c1ccccc1 (configuration not stated)	5	-2	0.9	19	-10	0.8
COc1ccc2c(c1)CC(C1(O)C(=O)N(C)c3ccccc31)C2=O (configuration not stated)	77*	2	0.2	22	-9	0.8
Nc1cc(-c2ccccc2)nn1S(=O)(=O)c1ccc(F)cc1	100*	-2	0	97*	63*	0
CCOC(=O)c1ccc(NC(=O)C(=O)NCc2ccncc2)cc1	42	0	0.6	51*	-63	0.5
CCC(C)C(=O)Nc1nnc(-c2cccs2)s1 (configuration not stated)	5	-6	0.9	19	2	0.8
COc1ccc(-n2c(SC3CCOC3=O)nc3ccccc32)cc1 (configuration not stated)	51*	1	0.5	41	-4	0.6
CCCCNC(=O)CNC(=O)c1cccs1	30	-5	0.7	14	-10	0.9
O=C(CNC(=S)N(Cc1ccccc1F)C1CCCCC1)NC1CC1	33	2	0.7	6	-29	0.9
NC(=O)C(c1ccc(Cl)cc1Cl)c1ncc(C(F)(F)F)cc1Cl (configuration not stated)	88*	x	0.1	18	x	0.8
Cc1nc(SCC(=O)c2cccc([N+](=O)[O-])c2)n[nH]1	39	-7	0.6	4	1	1
CCC(C)(C(=O)NC1CCCC1)N(C(=O)CC1NC(=O)NC1=O)c1ccc(C)cc1 (configuration not stated)	4	-3	1	-7	2	1.1
COc1ccccc1C(=O)N1C(CC(=O)Nc2cc(Cl)ccc2C)C(=O)NC2CCCCC21 (configuration not stated)	34	0	0.7	26	-4	0.7
COc1ccc(C(=O)N2CCN(Cc3cc(OC)c(O)c(OC)c3)CC2)cc1OC	13	1	0.9	8	3	0.9
O=C(Cn1c(=O)sc2ccccc21)Nc1ccc(S(=O)(=O)N2CCCC2)cc1	80*	-6	0.2	98*	-5	0
Cc1ccc(S(=O)(=O)N(CC(=O)NCCC2=CCCCC2)Cc2ccccc2)cc1	39	-2	0.6	57*	-14	0.4
Cc1ccccc1Cn1cc(/C=N/n2cnnc2)c2ccccc21	91*	1	0.1	74*	4	0.3
Cc1c(CN(C)C(=O)CSc2nc(-c3ccco3)cc(C(F)(F)F)n2)cnn1C	20	-2	0.8	38	5	0.6
CCCOc1ccc(-c2nnn(CC(=O)c3c[nH]c4ccccc34)n2)cc1	-9	14	1.1	27	3	0.7
O=C(c1ccc(F)cc1F)N(Cc1ccccn1)Cc1ccco1	73*	5	0.3	34	27	0.7
NC(=O)C(c1ccc(Cl)cc1)c1ncc(C(F)(F)F)cc1Cl (configuration not stated)	73*	x	0.3	10	x	0.9
O=C(COc1ccc(S(=O)(=O)Nc2ccccc2)cc1)N1CCOCC1	5	-3	0.9	16	-8	0.8
O=C(c1ccc(-c2cc3ccccc3oc2=O)cc1)N1CCN(c2ccc(Cl)cc2[N+](=O)[O-])CC1	x	30	x	x	-7	x
O=C1CC(C(=O)NC2CCCCC2)C(c2ccccc2)O1 (configuration not stated)	13	-4	0.9	-30	-2	1.3
COc1ccc(C(=O)Nn2c(SCC(=O)NCc3ccco3)nc3ccccc3c2=O)cc1	13	-5	0.9	80*	0	0.2
COc1ccnc(Oc2ccc(C)cc2C)c1C#N	39	-4	0.6	8	11	0.9
SMILES	CYP2C19 inhib	CD11b adhes enh	CYP2C19 act	CYP2C9 inh	Mac1 fbg inh	CYP2C9 activ
COc1ccc(C)cc1-n1nnnc1SCC1CCCO1 (configuration not stated)	98*	-1	0	55*	-16	0.4
O=C(Cn1c(NCCO)nc2ccccc21)NCCc1ccc(F)cc1	17	2	0.8	-2	0	1
Cn1nnnc1SCCNC/C=C/c1ccccc1	80*	-6	0.2	8	1	0.9
Cc1ccc(-n2ncc3c2ncn2c(-c4ccncc4)nnc32)cc1	14	35	0.9	38	-7	0.6
Cc1cc(C)n(C(=O)CNC(=O)c2ccc3c(c2)OCCO3)n1	23	-2	0.8	-14	30	1.1
Cn1c(/C=N/n2cnnc2)nc2ccccc21	1	3	1	-16	1	1.2
COc1ccc(OC)c(NC(=O)CSc2nnc(C)n2Cc2ccccc2)c1	87*	2	0.1	29	11	0.7
N#CCCN(C(=O)CSc1nc(-c2ccccc2)cn1N)c1ccc(F)cc1	-3	2	1	14	12	0.9
O=C(NCCCn1ccnc1)c1cc(S(=O)(=O)N2CCOCC2)c(Cl)cc1Cl	72*	-2	0.3	96*	2	0
Cc1cc(Cl)ccc1OCCCC(=O)NO	32	x	0.7	34	x	0.7
CCCS(=O)(=O)N1CCCC(C(=O)NCCCN(C)c2ccccc2)C1 (configuration not stated)	15	-2	0.9	21	-3	0.8
O=C(CN1CCC(C(=O)c2ccc3c(c2)OCCO3)CC1)NC1CCCC1	84*	1	0.2	16	-1	0.8
CCc1cc2cccc(C)c2nc1SCC(=O)c1ccc(NC(C)=O)cc1	3	1	1	80*	-1	0.2
CCOc1cccc(CNc2ccc(O)cc2)c1OCc1ccc(Cl)cc1Cl	30	-9	0.7	-12	47	1.1
S=C(Nc1ccccc1)N1N=CCC1c1ccccc1 (configuration not stated)	66*	-4	0.3	26	72*	0.7
O=C(COC(=O)c1cc(-c2ccco2)nc2ccccc12)NCc1ccccc1	33	2	0.7	61*	-13	0.4
CN(C)P(=NC(=O)COc1ccc(Cl)cc1Cl)(N(C)C)N(C)C	92*	0	0.1	3	-3	1
CNC(=O)c1ccc(N(Cc2ccccc2)S(C)(=O)=O)cc1	52*	1	0.5	36	-2	0.6
CCN(CC)C(=O)COC(=O)c1cc(-c2ccc(OC)cc2)nc2ccccc12	91*	1	0.1	98*	3	0
O=C(CCN1CCN(c2ccccc2F)CC1)c1ccc(Br)cc1	50*	-3	0.5	34	11	0.7
O=C(Nc1cc(Cl)ccc1Oc1ccccc1)c1ccc(F)cc1	x	-3	x	x	39	x
Cc1noc(C)c1S(=O)(=O)Nc1ccc(C(=O)NCCc2ccccc2)cc1	-1	-4	1	60*	0	0.4
Fc1ccc(-n2[nH]nnc2=S)cc1N1CCCC1	-2	-1	1	50*	13	0.5
